Legend:
Experiment in all cases: DAPPL (digital affinity profiling via proximity ligation, sequencing); 10 mM Tris-HCl pH 7.5, 50 mM NaCl, 1 mM DTT, 4% glycerol, room temperature, 30 min; GST-TFs on glutathione beads, 16-mer random dsDNA library, 0.1% formaldehyde crosslink after washing; high values mean tight binding
[1] = molecular target: T1, FEV (Homo sapiens, UniProt Q99581 1-238); details: protein: recombinant; tags: N-terminal GST; dsDNA, one strand shown
T1 sequence: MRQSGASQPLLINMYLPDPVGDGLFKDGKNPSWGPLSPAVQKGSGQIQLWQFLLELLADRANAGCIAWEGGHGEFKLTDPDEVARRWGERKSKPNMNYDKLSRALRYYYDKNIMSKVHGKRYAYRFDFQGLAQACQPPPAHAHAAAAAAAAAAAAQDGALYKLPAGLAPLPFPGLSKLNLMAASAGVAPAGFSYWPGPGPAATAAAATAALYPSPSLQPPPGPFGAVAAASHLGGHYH
Summary of the method: (§1)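 Human transcription factors fused to GST were expressed in yeast, captured on glutathione beads, given DNA barcodes and pooled with a GST-only negative control. Pools were incubated with 200 nmole of a 16-mer random double-stranded DNA library in Tris/NaCl/DTT/glycerol buffer at room temperature for 30 min. They were then washed, crosslinked with 0.1% formaldehyde, proximity-ligated (BsaI/T4 ligase, 1 h, 37 °C), PCR-amplified and sequenced on an Illumina NextSeq500. Binding signal is each 6-mer's read frequency for a factor divided by its frequency for the GST control.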

[2] = molecular target: ETV5 (Homo sapiens, UniProt P41161 1-510); details: protein: recombinant; tags: N-terminal GST; dsDNA, one strand shown
Summary of the method: as §1

[3] = molecular target: HSF1 (Homo sapiens, UniProt Q00613 1-529); details: protein: recombinant; tags: N-terminal GST; chain copies: 3; dsDNA, one strand shown
Summary of the method: as §1

[4] = molecular target: T2, SPIC (Homo sapiens, UniProt Q8N5J4 1-248); details: protein: recombinant; tags: N-terminal GST; dsDNA, one strand shown
T2 sequence: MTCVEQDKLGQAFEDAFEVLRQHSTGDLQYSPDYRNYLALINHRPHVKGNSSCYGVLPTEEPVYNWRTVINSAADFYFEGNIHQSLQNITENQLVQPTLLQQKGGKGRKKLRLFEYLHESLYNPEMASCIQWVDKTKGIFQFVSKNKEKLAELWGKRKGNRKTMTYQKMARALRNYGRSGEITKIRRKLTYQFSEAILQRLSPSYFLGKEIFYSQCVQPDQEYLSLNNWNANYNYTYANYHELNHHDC
Summary of the method: as §1

[5] = molecular target: ELF4 (Homo sapiens, UniProt Q99607 1-663); details: protein: recombinant; tags: N-terminal GST; dsDNA, one strand shown
Summary of the method: as §1

[6] = molecular target: T3, ELK4 (Homo sapiens, UniProt P28324-2 1-405); details: protein: recombinant; tags: N-terminal GST; dsDNA, one strand shown
T3 sequence: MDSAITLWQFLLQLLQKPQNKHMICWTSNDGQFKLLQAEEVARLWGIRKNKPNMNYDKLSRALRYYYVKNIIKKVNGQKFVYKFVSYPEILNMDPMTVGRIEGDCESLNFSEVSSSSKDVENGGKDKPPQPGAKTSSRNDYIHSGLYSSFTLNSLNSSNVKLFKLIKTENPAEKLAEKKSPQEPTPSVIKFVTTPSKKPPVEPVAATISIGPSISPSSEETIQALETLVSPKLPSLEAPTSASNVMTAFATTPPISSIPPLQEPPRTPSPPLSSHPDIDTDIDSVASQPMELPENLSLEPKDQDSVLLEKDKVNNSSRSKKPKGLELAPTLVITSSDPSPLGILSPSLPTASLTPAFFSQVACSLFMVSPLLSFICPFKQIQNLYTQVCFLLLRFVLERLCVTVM
Summary of the method: as §1

[7] = molecular target: T4, ETV2 (Homo sapiens, UniProt O00321 1-342); details: protein: recombinant; tags: N-terminal GST; dsDNA, one strand shown
T4 sequence: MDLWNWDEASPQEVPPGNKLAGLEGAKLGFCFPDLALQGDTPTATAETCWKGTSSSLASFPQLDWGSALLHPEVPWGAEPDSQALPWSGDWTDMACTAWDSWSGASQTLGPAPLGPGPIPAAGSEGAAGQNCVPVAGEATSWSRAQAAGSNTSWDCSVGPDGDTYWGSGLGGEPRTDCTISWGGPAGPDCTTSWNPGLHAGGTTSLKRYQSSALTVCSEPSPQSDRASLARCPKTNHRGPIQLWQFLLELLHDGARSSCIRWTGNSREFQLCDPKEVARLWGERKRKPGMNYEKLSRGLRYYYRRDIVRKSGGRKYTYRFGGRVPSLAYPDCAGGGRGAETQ
Summary of the method: as §1

[8] = molecular target: T5, ELF3 (Homo sapiens, UniProt P78545 1-371); details: protein: recombinant; tags: N-terminal GST; dsDNA, one strand shown
T5 sequence: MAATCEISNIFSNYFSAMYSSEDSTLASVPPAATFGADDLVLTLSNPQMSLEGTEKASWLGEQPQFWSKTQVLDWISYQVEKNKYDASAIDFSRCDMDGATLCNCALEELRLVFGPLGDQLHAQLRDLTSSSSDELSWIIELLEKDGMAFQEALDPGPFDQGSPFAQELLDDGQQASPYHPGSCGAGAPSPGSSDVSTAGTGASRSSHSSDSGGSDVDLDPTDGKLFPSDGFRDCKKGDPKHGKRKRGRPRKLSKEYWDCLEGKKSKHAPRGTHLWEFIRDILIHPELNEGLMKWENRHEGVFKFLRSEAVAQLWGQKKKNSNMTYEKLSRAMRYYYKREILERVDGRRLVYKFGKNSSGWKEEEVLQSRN
Summary of the method: as §1

[9] = molecular target: CRX (Homo sapiens, UniProt O43186 1-299); details: protein: recombinant; tags: N-terminal GST; dsDNA, one strand shown
Summary of the method: as §1

[10] = molecular target: ETV1 (Homo sapiens, UniProt P50549 1-477); details: protein: recombinant; tags: N-terminal GST; dsDNA, one strand shown
Summary of the method: as §1

[11] = molecular target: T6, ERF (Homo sapiens, UniProt P50548 1-548); details: protein: recombinant; tags: N-terminal GST; dsDNA, one strand shown
T6 sequence: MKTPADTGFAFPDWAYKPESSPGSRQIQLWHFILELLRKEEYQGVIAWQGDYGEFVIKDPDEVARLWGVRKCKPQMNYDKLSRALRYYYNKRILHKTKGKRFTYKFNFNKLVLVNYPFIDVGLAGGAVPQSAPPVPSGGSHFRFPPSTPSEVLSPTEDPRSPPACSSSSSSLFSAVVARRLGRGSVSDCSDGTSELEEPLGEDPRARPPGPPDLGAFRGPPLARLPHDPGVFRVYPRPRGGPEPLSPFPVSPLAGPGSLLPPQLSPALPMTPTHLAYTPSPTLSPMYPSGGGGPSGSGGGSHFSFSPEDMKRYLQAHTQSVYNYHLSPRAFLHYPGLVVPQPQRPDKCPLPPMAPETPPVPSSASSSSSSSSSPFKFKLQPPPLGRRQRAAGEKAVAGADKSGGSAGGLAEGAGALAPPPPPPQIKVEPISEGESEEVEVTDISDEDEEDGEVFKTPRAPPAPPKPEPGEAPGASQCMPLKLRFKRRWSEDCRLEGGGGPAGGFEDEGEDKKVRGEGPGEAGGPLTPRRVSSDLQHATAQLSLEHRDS
Summary of the method: as §1

[12] = molecular target: T7, ETV3L (Homo sapiens, UniProt Q6ZN32 1-361); details: protein: recombinant; tags: N-terminal GST; dsDNA, one strand shown
T7 sequence: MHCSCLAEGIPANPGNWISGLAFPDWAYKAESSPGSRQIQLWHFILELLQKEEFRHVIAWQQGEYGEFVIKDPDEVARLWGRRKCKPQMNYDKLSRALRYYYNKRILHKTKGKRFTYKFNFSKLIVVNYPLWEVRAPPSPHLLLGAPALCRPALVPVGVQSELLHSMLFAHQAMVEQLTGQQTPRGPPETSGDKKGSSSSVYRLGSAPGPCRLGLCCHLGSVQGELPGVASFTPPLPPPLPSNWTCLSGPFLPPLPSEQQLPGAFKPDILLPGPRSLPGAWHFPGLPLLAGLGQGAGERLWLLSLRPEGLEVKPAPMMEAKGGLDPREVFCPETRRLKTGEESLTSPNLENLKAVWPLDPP
Summary of the method: as §1

[13] = molecular target: T8, ETS2 (Homo sapiens, UniProt P15036 1-469); details: protein: recombinant; tags: N-terminal GST; dsDNA, one strand shown
T8 sequence: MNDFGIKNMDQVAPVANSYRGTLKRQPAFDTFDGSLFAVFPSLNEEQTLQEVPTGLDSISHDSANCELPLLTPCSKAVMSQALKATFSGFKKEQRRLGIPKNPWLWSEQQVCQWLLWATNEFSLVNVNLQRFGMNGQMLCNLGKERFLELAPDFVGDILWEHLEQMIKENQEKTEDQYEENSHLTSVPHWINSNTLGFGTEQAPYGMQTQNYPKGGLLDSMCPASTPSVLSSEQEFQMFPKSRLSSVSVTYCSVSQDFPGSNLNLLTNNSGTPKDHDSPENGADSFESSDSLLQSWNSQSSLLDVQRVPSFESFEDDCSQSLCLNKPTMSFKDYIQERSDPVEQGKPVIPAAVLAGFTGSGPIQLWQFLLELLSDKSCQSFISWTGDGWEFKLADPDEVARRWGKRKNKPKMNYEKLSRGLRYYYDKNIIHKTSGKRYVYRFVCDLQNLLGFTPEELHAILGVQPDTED
Summary of the method: as §1

[14] = molecular target: T9, SPDEF (Homo sapiens, UniProt O95238 1-335); details: protein: recombinant; tags: N-terminal GST; dsDNA, one strand shown
T9 sequence: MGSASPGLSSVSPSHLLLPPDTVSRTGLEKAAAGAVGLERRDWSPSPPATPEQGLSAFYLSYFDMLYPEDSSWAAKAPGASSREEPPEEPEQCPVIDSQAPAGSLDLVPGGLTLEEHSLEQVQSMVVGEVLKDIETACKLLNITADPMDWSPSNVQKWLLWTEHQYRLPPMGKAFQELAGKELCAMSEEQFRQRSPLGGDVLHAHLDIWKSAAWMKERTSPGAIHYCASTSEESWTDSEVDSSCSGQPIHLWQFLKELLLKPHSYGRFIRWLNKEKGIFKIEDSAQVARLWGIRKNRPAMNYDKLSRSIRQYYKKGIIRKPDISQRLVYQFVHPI
Summary of the method: as §1

[15] = molecular target: T10, ETV7 (Homo sapiens, UniProt Q9Y603 1-341); details: protein: recombinant; tags: N-terminal GST; dsDNA, one strand shown
T10 sequence: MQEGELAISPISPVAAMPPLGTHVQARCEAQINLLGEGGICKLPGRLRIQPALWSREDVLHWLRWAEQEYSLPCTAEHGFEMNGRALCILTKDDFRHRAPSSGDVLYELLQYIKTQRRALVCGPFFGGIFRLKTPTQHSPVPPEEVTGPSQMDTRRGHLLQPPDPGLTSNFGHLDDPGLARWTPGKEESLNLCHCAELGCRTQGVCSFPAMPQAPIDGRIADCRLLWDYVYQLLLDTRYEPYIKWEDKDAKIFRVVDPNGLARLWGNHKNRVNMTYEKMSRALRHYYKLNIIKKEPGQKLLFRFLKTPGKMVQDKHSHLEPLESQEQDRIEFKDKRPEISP
Summary of the method: as §1

[16] = molecular target: T11, ELF5 (Homo sapiens, UniProt Q9UKW6-2 1-255); details: protein: recombinant; tags: N-terminal GST; dsDNA, one strand shown
T11 sequence: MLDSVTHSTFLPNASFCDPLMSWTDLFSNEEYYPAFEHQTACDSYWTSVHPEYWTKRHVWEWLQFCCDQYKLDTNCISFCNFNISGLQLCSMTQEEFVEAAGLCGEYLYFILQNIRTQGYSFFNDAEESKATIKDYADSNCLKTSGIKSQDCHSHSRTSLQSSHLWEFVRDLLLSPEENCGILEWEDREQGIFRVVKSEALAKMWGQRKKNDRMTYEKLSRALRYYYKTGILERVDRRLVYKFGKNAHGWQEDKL
Summary of the method: as §1

[17] = molecular target: T12, ETV3 (Homo sapiens, UniProt P41162-2 1-143); details: protein: recombinant; tags: N-terminal GST; dsDNA, one strand shown
T12 sequence: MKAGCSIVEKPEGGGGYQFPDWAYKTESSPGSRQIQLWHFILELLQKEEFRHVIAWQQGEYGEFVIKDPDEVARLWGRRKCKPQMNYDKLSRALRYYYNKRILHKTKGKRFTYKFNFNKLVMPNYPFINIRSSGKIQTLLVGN
Summary of the method: as §1

[18] = molecular target: ETV6 (Homo sapiens, UniProt P41212 1-452); details: protein: recombinant; tags: N-terminal GST; dsDNA, one strand shown
Summary of the method: as §1

Sequence of ETV6 (P41212 whole entry): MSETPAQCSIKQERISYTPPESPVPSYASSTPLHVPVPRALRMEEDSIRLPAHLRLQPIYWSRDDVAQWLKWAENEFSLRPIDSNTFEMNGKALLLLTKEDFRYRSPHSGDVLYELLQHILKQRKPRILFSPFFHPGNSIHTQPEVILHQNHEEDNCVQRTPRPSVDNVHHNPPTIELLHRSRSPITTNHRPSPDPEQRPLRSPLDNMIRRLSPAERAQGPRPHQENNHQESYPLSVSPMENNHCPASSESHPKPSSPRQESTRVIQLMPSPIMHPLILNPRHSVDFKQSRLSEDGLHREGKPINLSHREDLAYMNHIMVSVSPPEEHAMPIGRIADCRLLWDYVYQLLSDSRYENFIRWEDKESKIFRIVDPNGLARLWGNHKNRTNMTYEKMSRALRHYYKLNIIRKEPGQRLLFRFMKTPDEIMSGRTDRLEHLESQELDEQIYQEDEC
Sequence of ELF4 (Q99607 whole entry): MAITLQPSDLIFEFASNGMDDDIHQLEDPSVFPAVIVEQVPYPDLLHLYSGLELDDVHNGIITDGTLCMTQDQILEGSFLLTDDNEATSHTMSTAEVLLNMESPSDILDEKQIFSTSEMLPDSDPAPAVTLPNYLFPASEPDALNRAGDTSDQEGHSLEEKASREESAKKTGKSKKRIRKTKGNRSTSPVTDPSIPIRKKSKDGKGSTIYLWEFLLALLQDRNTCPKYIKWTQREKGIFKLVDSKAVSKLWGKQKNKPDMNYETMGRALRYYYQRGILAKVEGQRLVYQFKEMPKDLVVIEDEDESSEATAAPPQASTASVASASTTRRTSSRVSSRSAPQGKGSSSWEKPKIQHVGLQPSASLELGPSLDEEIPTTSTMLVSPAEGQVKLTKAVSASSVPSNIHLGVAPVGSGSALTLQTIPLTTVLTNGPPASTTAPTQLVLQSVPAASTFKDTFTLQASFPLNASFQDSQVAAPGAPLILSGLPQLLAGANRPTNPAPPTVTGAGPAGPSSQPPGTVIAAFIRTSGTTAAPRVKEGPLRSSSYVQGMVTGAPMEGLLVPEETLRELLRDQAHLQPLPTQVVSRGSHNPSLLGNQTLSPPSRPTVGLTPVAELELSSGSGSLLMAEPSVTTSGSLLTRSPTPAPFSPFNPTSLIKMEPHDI
Sequence of ETV5 (P41161 whole entry): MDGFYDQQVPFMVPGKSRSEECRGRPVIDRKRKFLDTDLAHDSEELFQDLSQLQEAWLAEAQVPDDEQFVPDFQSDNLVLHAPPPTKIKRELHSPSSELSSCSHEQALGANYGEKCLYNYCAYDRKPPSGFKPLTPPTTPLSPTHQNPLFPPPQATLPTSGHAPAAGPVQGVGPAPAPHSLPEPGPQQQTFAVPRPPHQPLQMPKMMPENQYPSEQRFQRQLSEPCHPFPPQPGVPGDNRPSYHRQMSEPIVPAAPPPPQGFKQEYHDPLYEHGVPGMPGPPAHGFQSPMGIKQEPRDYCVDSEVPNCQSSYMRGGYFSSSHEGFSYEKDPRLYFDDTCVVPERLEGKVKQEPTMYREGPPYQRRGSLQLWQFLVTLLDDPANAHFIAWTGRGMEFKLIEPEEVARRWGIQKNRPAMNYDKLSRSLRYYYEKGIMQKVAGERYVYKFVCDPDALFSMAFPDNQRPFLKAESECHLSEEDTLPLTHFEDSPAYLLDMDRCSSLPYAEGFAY
Sequence of ETV1 (P50549 whole entry): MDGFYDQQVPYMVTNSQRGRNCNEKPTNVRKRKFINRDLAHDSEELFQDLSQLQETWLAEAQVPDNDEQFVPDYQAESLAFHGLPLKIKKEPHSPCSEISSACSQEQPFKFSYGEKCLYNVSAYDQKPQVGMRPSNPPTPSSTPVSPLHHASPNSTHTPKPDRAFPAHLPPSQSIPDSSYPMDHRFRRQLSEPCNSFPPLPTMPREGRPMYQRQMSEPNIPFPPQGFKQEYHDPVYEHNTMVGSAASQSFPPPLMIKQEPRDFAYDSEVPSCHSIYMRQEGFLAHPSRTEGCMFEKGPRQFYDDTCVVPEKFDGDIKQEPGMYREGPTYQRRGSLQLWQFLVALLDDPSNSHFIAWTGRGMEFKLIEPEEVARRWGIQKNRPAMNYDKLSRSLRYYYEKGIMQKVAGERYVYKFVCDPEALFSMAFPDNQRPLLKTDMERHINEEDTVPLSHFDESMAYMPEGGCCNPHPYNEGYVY
Sequence of HSF1 (Q00613 whole entry): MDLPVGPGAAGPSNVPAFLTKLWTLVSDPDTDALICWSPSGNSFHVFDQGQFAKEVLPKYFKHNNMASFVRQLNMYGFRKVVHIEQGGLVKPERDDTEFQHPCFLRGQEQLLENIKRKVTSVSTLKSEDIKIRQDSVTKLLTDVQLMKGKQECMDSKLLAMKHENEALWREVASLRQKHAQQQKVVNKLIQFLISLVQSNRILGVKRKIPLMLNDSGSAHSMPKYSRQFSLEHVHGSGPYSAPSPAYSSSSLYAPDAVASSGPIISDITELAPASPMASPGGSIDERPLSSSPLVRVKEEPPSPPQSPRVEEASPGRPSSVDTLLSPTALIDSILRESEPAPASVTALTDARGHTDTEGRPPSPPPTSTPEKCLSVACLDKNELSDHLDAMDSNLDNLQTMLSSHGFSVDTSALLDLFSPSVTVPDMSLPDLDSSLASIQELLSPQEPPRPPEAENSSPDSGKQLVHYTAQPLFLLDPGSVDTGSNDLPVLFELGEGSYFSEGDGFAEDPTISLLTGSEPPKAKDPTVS
Sequence of CRX (O43186 whole entry): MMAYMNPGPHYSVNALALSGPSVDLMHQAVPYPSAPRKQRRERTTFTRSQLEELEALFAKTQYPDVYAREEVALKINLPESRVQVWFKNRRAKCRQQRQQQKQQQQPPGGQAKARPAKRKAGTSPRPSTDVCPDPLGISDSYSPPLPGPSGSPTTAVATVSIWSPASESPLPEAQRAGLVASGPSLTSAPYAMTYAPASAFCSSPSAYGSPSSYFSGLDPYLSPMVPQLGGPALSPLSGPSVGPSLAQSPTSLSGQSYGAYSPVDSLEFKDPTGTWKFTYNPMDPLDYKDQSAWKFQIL

ACTATC
binding signal [1]: 1.13 fold enrichment (6-mer frequency, TF over GST control)
binding signal [2]: 1.13 fold enrichment (6-mer frequency, TF over GST control)
binding signal [3]: 1.13 fold enrichment (6-mer frequency, TF over GST control)
binding signal [4]: 1.19 fold enrichment (6-mer frequency, TF over GST control)
binding signal [5]: 1.24 fold enrichment (6-mer frequency, TF over GST control)
binding signal [6]: 1.2 fold enrichment (6-mer frequency, TF over GST control)
binding signal [7]: 1.32 fold enrichment (6-mer frequency, TF over GST control)
binding signal [8]: 1.22 fold enrichment (6-mer frequency, TF over GST control)
binding signal [9]: 1.15 fold enrichment (6-mer frequency, TF over GST control)
binding signal [10]: 1.15 fold enrichment (6-mer frequency, TF over GST control)
binding signal [11]: 1.21 fold enrichment (6-mer frequency, TF over GST control)
binding signal [12]: 1.15 fold enrichment (6-mer frequency, TF over GST control)
binding signal [13]: 1.19 fold enrichment (6-mer frequency, TF over GST control)
binding signal [14]: 1.18 fold enrichment (6-mer frequency, TF over GST control)
binding signal [15]: 1.19 fold enrichment (6-mer frequency, TF over GST control)
binding signal [16]: 1.13 fold enrichment (6-mer frequency, TF over GST control)
binding signal [17]: 1.13 fold enrichment (6-mer frequency, TF over GST control)
binding signal [18]: 1.1 fold enrichment (6-mer frequency, TF over GST control)
